# Measured values reported in the supplement of paper PMC12636033.
# ± gives the standard deviation of the averaged measurements. The full ranking holds about 33,000 sequences; the median of “E-score (rank enrichment, -0.5 to 0.5)” is about -0.0028, and the highest 2% start at about 0.23. The entries come from a sample that favours the highest values as a whole.
# Tested on: 2Sb-muMax20 (muMax20 with two 1,3-bis(methyl)benzene Cys staples, A13C/A17C and Q88C/A92C, C-terminal Lys)
# Test: PBM 8-mer E-score (E-score (rank enrichment, -0.5 to 0.5)); higher = stronger preferential binding
# Protocol: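 Protein binding microarray (universal PBM chip covering all 10-mers in fixed probe flanks) with chemically synthesized human Max(13-93) bHLH-LZ analogs (not full-length Max) bearing noncanonical residues (hArg, Tha, Aib, Nle at 65) and aromatic Cys staples. Read-out per 8-mer (and its reverse complement): E-score (rank-based enrichment, -0.5 to 0.5) and Z-score of median probe intensity.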
row,Sequence,PBM 8-mer E-score
1,AGCCTGCC,-0.0253 ± 0.013
2,AAGGCCGA,-0.0488 ± 0.013
3,ACCAATTC,-0.0487 ± 0.032
4,ATTTGTTA,0.187 ± 0.0095
5,CCACGGTA,-0.185 ± 0.042
6,AATATACA,0.264 ± 0.02
7,CACATGTA,0.338 ± 0.0074
8,GCCACTTA,-0.042 ± 0.068
9,AAGATACA,0.245 ± 0.033
10,AAATAATA,0.149 ± 0.025
11,ACTTAAGT,0.246 ± 0.033
12,AATCACGT,0.26 ± 0.025
13,ACGGAACT,-0.0318 ± 0.08
14,GTATAATA,0.226 ± 0.012
15,TCCCCACA,0.261 ± 0.055
16,GCAGCACC,-0.116 ± 0.057
17,CCCAGCGA,-0.132 ± 0.046
18,TCGGGCAA,-0.0563 ± 0.02
19,AGACAATC,0.113 ± 0.029
20,CCTTCACG,-0.013 ± 0.075
21,GGATGCCA,-0.0771 ± 0.0063
22,ATTATAAT,0.141 ± 0.034

row,Sequence,PBM 8-mer E-score
1,AGCACGTG,0.431 ± 0.0076
2,CAATGCAA,0.0811 ± 0.012
3,CCTACCCG,-0.0857 ± 0.0032
4,TACGTACA,0.198 ± 0.0031
5,TAATGGGA,0.147 ± 0.011
6,GCACACGA,-0.00209 ± 0.0015
7,ATTGATGA,0.0883 ± 0.037
8,AGTCTACA,-0.0861 ± 0.047
9,GTCCCCAA,0.0368 ± 0.035
10,AGAAGATG,-0.0449 ± 0.09
11,ATCCCCTA,0.2799 ± 0.00079
12,TAATATGA,0.168 ± 0.022
13,CAGTATGA,0.103 ± 0.036
14,AAACGACC,0.115 ± 0.032
15,AGTTAATA,0.184 ± 0.015
16,CTTAACTC,0.0502 ± 0.01
17,ACCCAAGG,0.0572 ± 0.07
18,AATACAAT,0.105 ± 0.028
19,ACCTTTAT,0.02821 ± 0.00021
20,AGCAGCGA,-0.182 ± 0.0055
21,AAGCGCTA,-0.041 ± 0.0066
22,CGGATTCC,-0.0954 ± 0.031

row,Sequence,PBM 8-mer E-score
1,AATCCCCT,0.2795 ± 0.0021
2,ATATTCCC,0.159 ± 0.065
3,GAAAGGAA,0.00148 ± 0.06
4,GGCATGCA,-0.0517 ± 0.02
5,GCAATTCC,-0.0345 ± 0.025
6,CCCGTGCG,-0.206 ± 0.01
7,AGAACAAA,0.13 ± 0.046
8,GCGTGGTA,0.0782 ± 0.019
9,CAGCCTCG,-0.0714 ± 0.034
10,CCAAGCAA,0.0514 ± 0.029
11,CTTACGCC,0.0349 ± 0.067
12,AAGATCTA,-0.0269 ± 0.015
13,AATACCCA,0.272 ± 0.021
14,CAGGCAGC,-0.163 ± 0.015
15,CCCTCACC,0.0586 ± 0.062
16,ACTTCAAA,-0.125 ± 0.065
17,TCACCCCA,0.368 ± 0.011
18,TACAATAA,0.331 ± 0.05
19,ACTTCTCT,-0.115 ± 0.094
20,GCCCCAAC,0.315 ± 0.0087
21,ATCGGGTG,-0.0686 ± 0.0025
22,ACAGTGAT,0.142 ± 0.065

row,Sequence,PBM 8-mer E-score
1,AAACACGA,0.14 ± 0.053
2,CACTGCGG,-0.115 ± 0.052
3,AGGGGGTG,-0.116 ± 0.099
4,AGCCCCCA,-0.192 ± 0.049
5,AAAAGCCA,0.0803 ± 0.036
6,ATACGTTG,0.11 ± 0.057
7,ATCTACTA,0.243 ± 0.026
8,ATGTAGTG,0.156 ± 0.049
9,CATTCATA,0.264 ± 0.046
10,GAAAATTA,0.2425 ± 0.002
11,AACCCACT,0.059 ± 0.037
12,CAAAATAG,0.0583 ± 0.12
13,AGCCCACC,-0.043 ± 0.018
14,AGCTTCTA,-0.0235 ± 0.043
15,CAATACCC,0.216 ± 0.021
16,GAATATTC,0.166 ± 0.09
17,CTATTCAC,-0.0182 ± 0.015
18,AGATTATG,-0.0162 ± 0.068
19,TCACTGAA,0.0386 ± 0.03
20,GCCCCTAA,0.245 ± 0.038
